Laboratory results: PubChem BioAssay AID1478 (National Center for Advancing Translational Sciences (NCATS), 2009)
Among all 200,000 compounds or so, about 860 (0.43%) were called active. What follows is part of a selection rich in actives, with near analogues and random picks from the rest. Unmarked numbers belong to inactive results. The call rests on the fitted dose curve; in most records, active means well fitted inhibition curve with a large enough effect; inconclusive means small, poorly fitted or top-dose-only effect; inactive means flat fitted curve, though single readings scatter.

Molecular target: Cruzipain (Trypanosoma cruzi) (UniProt P25779)
Sequence (P25779 123-467 limits assumed): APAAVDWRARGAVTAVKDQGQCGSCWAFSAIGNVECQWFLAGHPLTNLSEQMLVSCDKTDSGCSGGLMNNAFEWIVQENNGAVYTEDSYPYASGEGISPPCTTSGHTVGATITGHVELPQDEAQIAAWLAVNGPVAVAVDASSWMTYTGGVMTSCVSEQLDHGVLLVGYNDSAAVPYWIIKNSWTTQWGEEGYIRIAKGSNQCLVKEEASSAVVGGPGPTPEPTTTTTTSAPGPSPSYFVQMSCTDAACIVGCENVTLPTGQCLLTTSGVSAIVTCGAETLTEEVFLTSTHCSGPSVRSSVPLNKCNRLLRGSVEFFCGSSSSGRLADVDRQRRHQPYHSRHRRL
Test: qHTS Assay for Promiscuous and Specific Inhibitors of Cruzain (with detergent); further: nearly all actives have a fitted effect of over 40% in size
Conditions: purified cruzain, Z-FR-AMC fluorescence, 0.01% Triton
Experimental: Cruzain (3.4.22.51) is a cysteine protease from the tropical parasite Trypanosoma cruzi. Dual qHTS experiment was performed against the NCGC compound collection in order to 1) identify novel inhibitors of the enzyme and 2) profile the compound collection for promiscuous inhibitors operating via colloidal aggregation (by performing detergent-free and detergent-containing comparison screens). Cruzain was assayed by the use of fluorogenic coumarin-based substrate Z-FR-AMC: proteolytic cleavage releases AMC, whose fluorescence is measured at 360 nm excitation and 450 nm emission. Purified cruzain was supplied by the labs of Prof. James McKerrow and Brian Shoichet, UC San Francisco.
This assay had 0.01% Triton X-100 concentration. See also releated assay "qHTS Assay for Promiscuous and Specific Inhibitors of Cruzain (without detergent)" with 0.00005% Triton X-100.
See following references for additional details:
Assay Provider: Shoichet, Brian; University of California, San Fancisco
Screening Center PI: Austin, C.P.
Screening Center: NIH Chemical Genomics Center [NCGC]
Buffer: 100 mM Sodium Acetate, pH 5.5, 5 mM DTT, Triton X-100 concentration: 0.01%.
Buffer in columns 3 and 4 as negative control (no enzyme).
Substrate solution: 2 uM final concentration of Z-FR-AMC (catalog number I-1160, Bachem) dispensed throughout the plate.
Enzyme: 1.5 nM Cruzain final concentration in columns 1, 2, 5-48. Column 1 is neutral (100% activity). Column 2 contained titration of covalent inhibitor K11777, starting concentration 1 mM, then 1:2 dilution in duplicate).
Three uL of enzyme or buffer were dispensed to 1536-well Greiner black solid bottom plates. Compounds and controls (23 nL) were transferred via Kalypsys PinTool. The plates were incubated for 15 min at room temperature, and then 1 uL of substrate solution was added to start the reaction. The plates were immediately transferred to and read 4 times every 30 seconds for 2 min on ViewLux High-throughput CCD imager (Perkin-Elmer) using 360 nm excitation and 450 nm emission fluorescence protocol. The fluorescence intensity difference between the third and the first time points (time lapse of 60 seconds) was used to compute reaction progress.
Potency means the concentration at half of the fitted maximal effect.

| SMILES | Potency | max response, negative = inhibition [%] |
| --- | --- | --- |
| Cc1ccc(-n2c(SCC(=O)Nc3ncc(Cl)cc3Cl)nc3ccccc32)cc1 | – | 0.0613 |
| CCn1cc2nc(SCc3cccc(F)c3)n(CCc3ccccc3)c(=O)c2n1 | – | -3.27 |
| CCOc1ccc(N2CC(C)Cn3c2nc2c3c(=O)n(Cc3c(F)cccc3Cl)c(=O)n2C)cc1 (stereo not given) | – | -3.27 |
| COc1ccc(-n2c(=O)c3c(c4cc(OC)ccc4n3C)n(Cc3cccc(C)c3)c2=O)cc1 | – | -1.25 |
| COc1ccccc1CNc1ccc(-c2nc(-c3ccccc3C)no2)cc1[N+](=O)[O-] | – | -3.81 |
| CCCCCn1c(=O)[nH]c2cc(C(=O)Nc3ccc(F)cc3)ccc2c1=O | – | -0.504 |
| c1cncc(-c2nc(N3CCNCC3)c3ccccc3n2)c1 | – | -1.38 |
| c1ccc2cc3c(NCCN4CCOCC4)ccnc3cc2c1 | 28.2 µM (active) | – |
| Cc1ccc(-c2c3c(=O)n(C)c(=O)n(C)c3cn2-n2cnnc2)cc1 | 10 µM (active) | – |
| CC(C)Oc1c(Br)cc(Br)cc1/C=N/NC(N)=S | 0.708 µM (active) | – |
| O=S(=O)(c1ccc2nc(NCc3ccccc3Cl)ccc2c1)N1CCCCC1 | – | -1.7 |
| c1ccc(CSc2nnc(-c3ccco3)c(-c3ccco3)n2)cc1 | 14.1 µM (active) | – |
| O=C1OC(/C=C/c2ccccc2)=NC/1=C/c1ccco1 | 3.98 µM (active) | – |
| Cc1cccc(NC(=O)CSc2ncc(-c3ccccc3)[nH]2)c1C | – | -4.22 |
| COc1ccc(Cn2ccn(CC(=O)Nc3cc(C)ccc3C)c(=O)c2=O)cc1 | – | -6.93 |
| Cc1ccc(-c2cnc(C3CC3)o2)cc1S(=O)(=O)Nc1cccc(C)c1C | – | -6.32 |
| COC(=O)c1sccc1S(=O)(=O)N(CC(=O)Nc1ccc(C)c(F)c1)c1ccc(C)c(C)c1 | – | -3.08 |
| O=C(NCCN1CCN(Cc2ccccc2)CC1)c1cc2c(=O)[nH]c3ccccc3c2s1 | – | -12.6 |
| O=C(CCOc1ccccc1)N(Cc1cccnc1)c1nc2ccc(Cl)cc2s1 | – | -5.3 |
| O=C1CCCN1CCCNc1ncnc2c1[nH]c1ccccc12 | 15.8 µM (active) | – |
| CCOC(=O)C1CCN(C(c2ccc(F)cc2)c2sc3nc(-c4ccco4)nn3c2O)CC1 (stereo not given) | – | -3.73 |
| O=S(=O)(NCCc1nnc2ccc(SCc3ccc(Cl)cc3Cl)nn12)c1ccccc1 | – | -7.61 |
| CNc1nc(SC)nc(N(C#N)CC(=O)OC)n1 | 17.8 µM (active) | – |

| SMILES | Potency | max response, negative = inhibition [%] |
| --- | --- | --- |
| COc1cc(NC(=S)NCCSc2ccc(C)cc2)cc(OC)c1 | 2 µM (active) | – |
| COc1ccc(-c2nc3scc(CCNS(=O)(=O)c4cc(F)ccc4OC)n3n2)cc1OC | – | -6.79 |
| CC(=O)NC1=NN(C(C)=O)C(C)(c2ccc(Cl)s2)S1 (stereo not given) | 28.2 µM (active) | – |
| CCOC(=O)c1c(S(=O)(=O)NCC(=O)Nc2ccc(Cl)c(C(F)(F)F)c2)c(C)n(C)c1C | – | -11.4 |
| COc1ccc(NC(=O)CSc2nnc(-c3nnn(-c4ccc(F)cc4)c3C)o2)cc1 | – | -0.381 |
| CN(C)c1ccc(-c2nc(NCCN3CCOCC3)c3ccccc3n2)cc1 | – | -4.87 |
| Cc1ccc(F)c(NC(=O)CCc2ccccc2)c1 | – | 2.16 |
| c1ccc(Nc2nc(N3CCOCC3)c3ccccc3n2)cc1 | 14.1 µM (active) | – |
| Cc1oc2ccc(O)c(CN3CCCCC3)c2c1C(=O)Nc1cccc(C(F)(F)F)c1 | – | -4.76 |
| O=C(NCc1ccccc1Cl)C1=Cc2cc(Br)ccc2OC1 | – | -4.23 |
| COc1ccc(OC(C)C(=O)NCCc2nc3ccccc3[nH]2)cc1 (stereo not given) | – | -6.04 |
| CCc1ccc(N(CC)C(=O)CCn2cnc3onc(-c4ccc(F)cc4)c3c2=O)cc1 | – | -2.73 |
| Cc1ccc(-c2onc(C)c2C)cc1S(=O)(=O)Nc1ccccn1 | – | -0.474 |
| COc1cc(OC)c(NC(=O)c2cnc(N3CCCC3)nc2C)cc1Cl | – | -6.84 |
| CCOC(=O)c1cccc(NC(=O)c2cc(CN3CCCC3)on2)c1 | – | -1.68 |
| O=C(NCC1CCCO1)/C(=C\c1ccco1)NC(=O)c1ccccc1 (stereo not given) | – | -1.92 |
| O=C(OCN1C(=O)c2ccccc2C1=O)/C(=C\c1ccco1)NC(=O)c1ccccc1 | 0.316 µM (active) | – |
| COCCn1c(SCC(=O)c2cc(C)ccc2C)nc2cc(C(=O)NC3CCCC3)ccc2c1=O | – | -0.0872 |
| COc1ccc(C(=O)N2CC3(C)CC2CC(C)(C)C3)cc1OC (stereo not given) | – | -2.5 |
| COC(=O)Cc1nc2ccccc2[nH]1 | – | 8.1 |
| COc1ccc(-c2noc(-c3ccc(N4CCN(c5ccccc5)CC4)c([N+](=O)[O-])c3)n2)cc1OC | – | -4.6 |
| O=C(NCc1ccccn1)c1cc(-c2ccccc2Cl)on1 | – | -2.6 |
| Cc1cccc(NC(=O)/C(=C\c2ccco2)NC(=O)c2ccccc2)c1 | – | -5.18 |

| SMILES | Potency | max response, negative = inhibition [%] |
| --- | --- | --- |
| CCOC(=O)c1cc2c(=O)n3ccccc3nc2n(Cc2ccco2)c1=NC(=O)c1ccc(F)cc1 | – | -23.1 |
| COC(=O)C(C)N(C#N)c1nc(C)nc(C)n1 (stereo not given) | – | 4.3 |
| COC(=O)c1ccc(Cn2c(SCC(=O)N(C)c3ccccc3)nc3ccccc32)cc1 | – | -5.82 |
| COc1ccc2[nH]c3c(c2c1)CCN(C(=O)CCC1CCCC1)C3c1ccc(F)cc1 (stereo not given) | – | 7.03 |
| Cc1ccc(CNS(=O)(=O)c2ccc(C(=O)N(C)C)s2)cc1 | – | -0.386 |
| COCCNC(=O)COc1ccccc1C | – | 1.74 |
| COc1ccc(-c2c3c(=O)n(C)c(=O)n(C)c3cn2-c2cccc(OC)c2)cc1 | – | -3.29 |
| COc1ccc(CC(=O)NCCc2sc3nc(-c4ccc(OC)cc4)nn3c2C)cc1 | – | -3.58 |
| CCOC(=O)c1ccc(CSc2nnc3cc(C)c4ccccc4n23)cc1 | – | -5.57 |
| CCOc1ccc(CNC(=O)C2CCCN(c3nnc(C)c4c(C)n(-c5ccccc5)nc34)C2)cc1 (stereo not given) | – | -6.21 |
| CC(=O)c1c(O)c(C)c(O)c(Cc2c(O)c3c(c(C(=O)/C=C/c4ccccc4)c2O)OC(C)(C)C=C3)c1O | – | -22.4 |
| COc1cc(NC(=O)c2cc(C3CC3)nc3c2c(C)nn3-c2ccccc2)cc(OC)c1 | – | -4.38 |
| CCN(c1ncnc2c1cnn2-c1ccc(C)cc1)C1CCCCC1 | – | 1.62 |
| Cn1c(C(=O)NCCN2CCc3ccccc3C2)cc2c(=O)[nH]c3ccccc3c21 | 15.8 µM (active) | – |
| COc1ccccc1CNC(=O)c1ccc(CS(=O)c2ccccc2Cl)o1 (stereo not given) | – | -8.94 |
| CCOc1ccccc1NC(=O)CCn1cnnn1 | – | 2.1 |
| CCCCn1c(=N)c(S(=O)(=O)c2ccccc2)cc2c(=O)n3cccc(C)c3nc21 | – | 0.669 |
| CCN1CCCC1CNc1ncnc2c1[nH]c1ccc(F)cc12 (stereo not given) | 25.1 µM (active) | – |
| CC(=O)c1ccc(S(=O)(=O)N2CCC(Oc3ccc(-n4cnnn4)cc3)CC2)cc1 | – | 0.367 |
| CCN(CC)CCNc1ncnc2c1cnn2-c1cc(Cl)ccc1C | – | 0.243 |
| CCOC(=O)N1CCN(C(=O)c2cc3c(ccc4ccccc43)oc2=O)CC1 | – | -4.28 |
| Fc1ccc2[nH]c3c(N4CCSCC4)ncnc3c2c1 | – | -6.83 |
| Fc1ccc(-c2nc(Nc3cccc(Cl)c3)nc3c2COc2ccccc2-3)cc1 | – | -3.92 |

| SMILES | Potency | max response, negative = inhibition [%] |
| --- | --- | --- |
| CCCCCn1c(CCNC(=O)c2ccc(F)cc2)nc2ccccc21 | 4.47 µM (active) | – |
| CCCn1c(=N)c(C(=O)NCc2ccccc2)cc2c(=O)n3cccc(C)c3nc21 | – | -0.842 |
| COc1ccc(N2C(=O)CSC23C(=O)N(Cc2cccc(F)c2)c2ccccc23)cc1Cl (stereo not given) | – | -6.49 |
| CCC(=O)NCCc1nc2ccccc2n1CC | – | 4.89 |
| COc1cc(Cl)c(NC(=O)C(NS(=O)(=O)c2cccs2)C(C)C)c(OC)c1 (stereo not given) | – | -0.797 |
| O=C(CSc1nc2nccnc2c(=O)n1CCc1c[nH]c2ccccc12)Nc1ccccc1F | – | -2.4 |
| Cc1ccccc1CNC(=O)c1cccc(NC(=O)c2nsc3ccccc23)c1 | – | -4.52 |
| O=C(CCc1nc(CN2CCN(S(=O)(=O)c3ccc(Br)cc3)CC2)no1)N1CCCCC1 | – | -0.641 |
| CSc1nn(Cc2cccc(C)c2)c(N)c1S(=O)(=O)c1ccccc1 | – | -5.62 |
| Cc1nn(C(=O)c2c(F)cccc2F)c(C)c1S(=O)(=O)N1CCOCC1 | – | 0.43 |
| CC(=O)Nc1ccc(NC(=O)C2CCCN(S(=O)(=O)c3ccc4c(c3)CCCC(=O)N4)C2)cc1 (stereo not given) | – | -1.66 |
| CC(NC(=O)CCc1cn(Cc2ccccc2Cl)c2ccccc12)c1ccccc1 (stereo not given) | – | -2.02 |
| Cc1ccc(Cn2c(CNC(=O)Cc3cccc(C)c3)nc3cccnc32)cc1 | – | -1.98 |
| O=S(=O)(c1ccccc1)c1nc(-c2ccc(Cl)cc2Cl)oc1N1CCCCC1 | – | -15.9 |
| CC(=O)NC1=NN(C(C)=O)C(C)(c2ccc(C)cc2)S1 (stereo not given) | – | -0.836 |
| Cc1ccc2nc(/C(C#N)=C/c3ccc(-c4ccc(C(=O)OC(C)C)cc4)o3)[nH]c2c1 | – | -3.11 |
| CC(C)(C)c1ccc(C(=O)Nc2ccc3c(c2)CCCN3C(=O)c2cccs2)cc1 | – | -4.1 |
| Cc1ccc(CSc2nc3ccsc3c(=O)n2CCC(C)C)cc1 | – | -1.1 |
| CC(=O)c1nn(-c2ccc(OC(F)(F)F)cc2)nc1Nc1ccccc1 | – | 1.04 |
| O=C(CC1N=C2c3ccccc3N=C(SCc3ccc(F)cc3)N2C1=O)NCc1cccs1 (stereo not given) | – | -4.42 |
| O=C(CCS(=O)(=O)c1ccc2c(c1)NC(=O)CO2)Nc1cccc(C(F)(F)F)c1 | – | -1.23 |
